The structures appear in SMILES notation.

Assay [1] deals with Tyrosine-protein kinase CSK (Homo sapiens) (UniProt P41240). Particulars: at 1 µM.
For assay [2], the target named is T1, Discoidin domain-containing receptor 2 (Homo sapiens) (UniProt Q16832).
T1 sequence (whole entry): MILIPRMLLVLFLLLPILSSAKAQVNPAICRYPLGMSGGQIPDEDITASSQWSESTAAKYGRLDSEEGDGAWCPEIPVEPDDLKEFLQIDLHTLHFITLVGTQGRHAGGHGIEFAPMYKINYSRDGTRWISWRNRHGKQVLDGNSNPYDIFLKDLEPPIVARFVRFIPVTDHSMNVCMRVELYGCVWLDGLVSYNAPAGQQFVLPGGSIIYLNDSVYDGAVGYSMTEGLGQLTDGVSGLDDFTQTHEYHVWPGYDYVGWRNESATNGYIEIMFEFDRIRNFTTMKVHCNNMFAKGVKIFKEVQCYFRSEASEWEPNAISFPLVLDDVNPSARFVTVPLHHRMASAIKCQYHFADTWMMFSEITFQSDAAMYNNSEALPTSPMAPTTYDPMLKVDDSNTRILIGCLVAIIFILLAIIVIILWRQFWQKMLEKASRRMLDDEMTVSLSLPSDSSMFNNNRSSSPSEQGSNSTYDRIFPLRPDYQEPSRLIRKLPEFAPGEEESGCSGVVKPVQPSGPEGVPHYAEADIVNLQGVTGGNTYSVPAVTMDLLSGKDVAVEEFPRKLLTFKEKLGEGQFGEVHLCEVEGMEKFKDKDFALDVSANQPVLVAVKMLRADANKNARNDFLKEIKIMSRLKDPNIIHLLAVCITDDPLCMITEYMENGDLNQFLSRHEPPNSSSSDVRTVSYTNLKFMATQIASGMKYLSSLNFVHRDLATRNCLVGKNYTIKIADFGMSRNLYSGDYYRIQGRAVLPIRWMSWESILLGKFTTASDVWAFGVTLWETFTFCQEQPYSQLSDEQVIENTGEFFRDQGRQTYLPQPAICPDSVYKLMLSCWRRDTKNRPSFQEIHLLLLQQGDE
Particulars: at 0.1 µM.

The target of assay [3] is T1, Discoidin domain-containing receptor 2 (Homo sapiens). The settings on record: at 1 µM.
In assay [4] the target is Epidermal growth factor receptor (Homo sapiens) (UniProt P00533). The settings on record: at 0.1 µM.
Epidermal growth factor receptor (Homo sapiens), sequence (P00533 whole entry): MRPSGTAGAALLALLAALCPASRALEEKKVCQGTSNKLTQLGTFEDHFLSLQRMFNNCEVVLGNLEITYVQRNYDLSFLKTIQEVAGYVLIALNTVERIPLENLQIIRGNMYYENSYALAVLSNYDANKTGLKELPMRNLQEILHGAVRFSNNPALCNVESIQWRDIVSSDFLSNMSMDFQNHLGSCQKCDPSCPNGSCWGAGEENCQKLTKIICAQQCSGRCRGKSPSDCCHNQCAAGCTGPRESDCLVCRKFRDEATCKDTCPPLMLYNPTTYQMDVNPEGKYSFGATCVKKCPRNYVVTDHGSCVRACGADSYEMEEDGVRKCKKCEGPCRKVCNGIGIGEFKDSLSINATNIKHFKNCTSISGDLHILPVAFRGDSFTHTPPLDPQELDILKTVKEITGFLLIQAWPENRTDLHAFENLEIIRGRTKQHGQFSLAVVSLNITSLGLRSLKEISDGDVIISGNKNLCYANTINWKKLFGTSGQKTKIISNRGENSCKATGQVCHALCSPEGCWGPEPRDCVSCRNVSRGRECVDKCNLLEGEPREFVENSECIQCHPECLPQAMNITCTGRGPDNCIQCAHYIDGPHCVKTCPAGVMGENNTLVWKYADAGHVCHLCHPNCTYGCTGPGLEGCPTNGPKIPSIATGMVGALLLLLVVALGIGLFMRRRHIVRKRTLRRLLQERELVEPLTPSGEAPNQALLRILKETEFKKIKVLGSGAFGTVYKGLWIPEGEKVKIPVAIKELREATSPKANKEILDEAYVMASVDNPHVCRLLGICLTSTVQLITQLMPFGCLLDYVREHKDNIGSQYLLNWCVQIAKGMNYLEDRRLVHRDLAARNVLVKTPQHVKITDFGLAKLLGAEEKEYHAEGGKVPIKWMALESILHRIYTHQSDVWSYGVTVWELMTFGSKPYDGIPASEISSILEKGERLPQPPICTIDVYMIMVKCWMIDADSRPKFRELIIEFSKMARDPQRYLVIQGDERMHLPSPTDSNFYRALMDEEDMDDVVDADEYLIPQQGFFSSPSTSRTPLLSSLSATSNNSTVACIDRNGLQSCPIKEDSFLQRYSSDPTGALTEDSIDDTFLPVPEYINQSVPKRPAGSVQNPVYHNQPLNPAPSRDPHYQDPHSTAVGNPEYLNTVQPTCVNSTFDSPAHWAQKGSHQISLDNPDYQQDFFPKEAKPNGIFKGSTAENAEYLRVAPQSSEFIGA
Assay [5] shares this target. The settings on record: at 1 µM.
In assay [6] the test system is Epidermal growth factor receptor (Homo sapiens), P00533 [L858R]. The settings on record: at 0.1 µM.
Epidermal growth factor receptor (Homo sapiens), P00533 [L858R], sequence (P00533 whole entry L858R): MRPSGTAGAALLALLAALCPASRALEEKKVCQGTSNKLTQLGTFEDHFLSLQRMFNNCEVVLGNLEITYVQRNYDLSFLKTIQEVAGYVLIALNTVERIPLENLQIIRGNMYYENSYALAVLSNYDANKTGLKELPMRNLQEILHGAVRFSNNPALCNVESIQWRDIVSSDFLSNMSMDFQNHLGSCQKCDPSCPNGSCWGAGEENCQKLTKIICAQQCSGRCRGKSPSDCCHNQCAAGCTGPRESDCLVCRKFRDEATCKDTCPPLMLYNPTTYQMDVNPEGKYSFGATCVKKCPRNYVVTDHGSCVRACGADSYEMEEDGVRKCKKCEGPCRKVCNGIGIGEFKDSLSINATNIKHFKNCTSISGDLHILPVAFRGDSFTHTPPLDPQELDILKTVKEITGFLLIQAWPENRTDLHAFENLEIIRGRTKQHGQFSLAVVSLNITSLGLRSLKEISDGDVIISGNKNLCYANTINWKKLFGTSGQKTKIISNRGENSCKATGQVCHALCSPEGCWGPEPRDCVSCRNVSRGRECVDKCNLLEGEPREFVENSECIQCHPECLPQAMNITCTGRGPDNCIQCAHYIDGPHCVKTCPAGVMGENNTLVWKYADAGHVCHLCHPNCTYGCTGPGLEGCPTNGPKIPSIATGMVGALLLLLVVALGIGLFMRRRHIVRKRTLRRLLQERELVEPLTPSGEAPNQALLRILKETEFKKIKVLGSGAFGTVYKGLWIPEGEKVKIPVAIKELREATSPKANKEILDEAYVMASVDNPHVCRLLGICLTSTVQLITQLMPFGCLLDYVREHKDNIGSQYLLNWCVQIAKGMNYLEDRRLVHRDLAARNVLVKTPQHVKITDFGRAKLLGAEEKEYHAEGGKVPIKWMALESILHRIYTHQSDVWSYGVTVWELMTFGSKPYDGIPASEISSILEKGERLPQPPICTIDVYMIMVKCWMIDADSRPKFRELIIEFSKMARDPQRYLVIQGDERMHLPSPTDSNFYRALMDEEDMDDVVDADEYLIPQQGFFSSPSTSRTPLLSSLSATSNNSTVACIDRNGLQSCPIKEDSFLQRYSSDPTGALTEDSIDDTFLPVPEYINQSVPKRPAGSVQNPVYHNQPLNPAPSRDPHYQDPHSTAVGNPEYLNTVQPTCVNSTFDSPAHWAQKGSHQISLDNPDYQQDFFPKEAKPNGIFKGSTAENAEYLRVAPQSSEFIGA
Assay [7] shares this test system. Particulars: at 1 µM.
Assay [8] has as its system Epidermal growth factor receptor (Homo sapiens), P00533 [L861Q]. The settings on record: at 0.1 µM.
Assay [9] shares this test system. The settings on record: at 1 µM.
Assay [10] concerns Epidermal growth factor receptor (Homo sapiens), P00533 [T790M]. The settings on record: at 0.1 µM.
Epidermal growth factor receptor (Homo sapiens), P00533 [T790M], sequence (P00533 whole entry T790M): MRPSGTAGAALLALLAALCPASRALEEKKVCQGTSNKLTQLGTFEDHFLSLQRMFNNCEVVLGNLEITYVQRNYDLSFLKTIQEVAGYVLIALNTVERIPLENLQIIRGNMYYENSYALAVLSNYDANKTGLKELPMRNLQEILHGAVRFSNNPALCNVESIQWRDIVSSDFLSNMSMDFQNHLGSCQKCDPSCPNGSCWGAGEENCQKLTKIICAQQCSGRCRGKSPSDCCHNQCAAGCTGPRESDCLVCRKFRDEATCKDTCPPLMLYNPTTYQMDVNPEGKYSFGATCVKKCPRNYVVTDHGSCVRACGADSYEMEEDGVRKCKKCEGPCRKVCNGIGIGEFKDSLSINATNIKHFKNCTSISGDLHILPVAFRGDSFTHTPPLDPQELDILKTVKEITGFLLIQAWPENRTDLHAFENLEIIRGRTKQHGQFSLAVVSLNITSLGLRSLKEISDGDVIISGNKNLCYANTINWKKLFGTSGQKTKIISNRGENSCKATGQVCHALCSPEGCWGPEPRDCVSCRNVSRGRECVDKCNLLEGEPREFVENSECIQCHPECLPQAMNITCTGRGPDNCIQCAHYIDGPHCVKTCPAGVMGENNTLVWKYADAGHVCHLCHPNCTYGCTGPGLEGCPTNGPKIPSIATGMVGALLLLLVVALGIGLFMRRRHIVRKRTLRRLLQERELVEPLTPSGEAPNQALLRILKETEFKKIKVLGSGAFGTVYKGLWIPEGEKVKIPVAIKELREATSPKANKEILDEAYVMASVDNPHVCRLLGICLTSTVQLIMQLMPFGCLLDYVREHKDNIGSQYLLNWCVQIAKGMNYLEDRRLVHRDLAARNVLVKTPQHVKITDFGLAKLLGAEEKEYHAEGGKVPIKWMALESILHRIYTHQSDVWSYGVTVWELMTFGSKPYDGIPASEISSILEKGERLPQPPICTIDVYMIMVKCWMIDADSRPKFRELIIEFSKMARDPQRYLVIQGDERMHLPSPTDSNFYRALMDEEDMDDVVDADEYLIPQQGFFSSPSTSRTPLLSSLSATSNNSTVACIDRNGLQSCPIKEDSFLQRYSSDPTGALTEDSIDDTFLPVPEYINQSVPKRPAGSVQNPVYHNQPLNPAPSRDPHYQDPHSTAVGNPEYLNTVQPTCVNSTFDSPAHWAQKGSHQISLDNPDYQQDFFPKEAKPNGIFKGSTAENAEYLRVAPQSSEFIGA
For assay [11] the test system is unchanged. Particulars: at 1 µM.
Assay [12] relates to Epidermal growth factor receptor (Homo sapiens), P00533 [L858R,T790M]. Particulars: at 0.1 µM.
The test system is the same in assay [13]. The settings on record: at 1 µM.
Assay [14] concerns the target Ephrin type-A receptor 2 (Homo sapiens) (UniProt P29317). Particulars: at 0.1 µM.
Assay [15] has the same target. Particulars: at 1 µM.
For assay [16], the target named is T2, Ephrin type-A receptor 3 (Homo sapiens) (UniProt P29320).
T2 sequence (whole entry): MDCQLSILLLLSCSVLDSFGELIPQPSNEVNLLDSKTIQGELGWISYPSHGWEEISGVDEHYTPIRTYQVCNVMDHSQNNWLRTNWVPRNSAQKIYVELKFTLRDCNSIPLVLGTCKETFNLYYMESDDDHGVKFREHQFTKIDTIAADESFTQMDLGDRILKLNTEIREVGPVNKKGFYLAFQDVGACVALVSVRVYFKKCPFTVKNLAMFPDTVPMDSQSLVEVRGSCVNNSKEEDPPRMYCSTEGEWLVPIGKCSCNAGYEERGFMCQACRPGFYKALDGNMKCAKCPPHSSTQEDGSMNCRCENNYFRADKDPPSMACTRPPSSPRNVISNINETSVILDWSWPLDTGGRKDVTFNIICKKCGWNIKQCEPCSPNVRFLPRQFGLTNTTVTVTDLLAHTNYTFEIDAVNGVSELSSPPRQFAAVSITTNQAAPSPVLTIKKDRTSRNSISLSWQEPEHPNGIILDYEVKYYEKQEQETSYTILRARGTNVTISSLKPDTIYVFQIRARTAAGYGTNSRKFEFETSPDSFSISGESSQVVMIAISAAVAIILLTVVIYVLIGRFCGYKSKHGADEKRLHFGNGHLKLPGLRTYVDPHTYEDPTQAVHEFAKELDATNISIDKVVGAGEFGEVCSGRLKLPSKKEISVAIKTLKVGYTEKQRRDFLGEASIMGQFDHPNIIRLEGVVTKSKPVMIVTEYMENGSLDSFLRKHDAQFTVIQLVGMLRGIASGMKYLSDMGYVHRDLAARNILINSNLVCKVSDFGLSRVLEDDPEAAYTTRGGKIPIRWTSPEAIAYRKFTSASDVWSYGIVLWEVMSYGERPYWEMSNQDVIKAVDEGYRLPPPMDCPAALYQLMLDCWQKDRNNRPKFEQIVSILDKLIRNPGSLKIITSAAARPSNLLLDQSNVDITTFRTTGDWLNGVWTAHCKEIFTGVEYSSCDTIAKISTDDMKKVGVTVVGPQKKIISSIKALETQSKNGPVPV
The settings on record: at 0.1 µM.

The target in assay [17] is T2, Ephrin type-A receptor 3 (Homo sapiens). Particulars: at 1 µM.
Assay [18] has as its target Ephrin type-A receptor 4 (Homo sapiens) (UniProt P54764). The settings on record: at 0.1 µM.
The target is the same in assay [19]. The settings on record: at 1 µM.
Assay [20] deals with T3, Ephrin type-B receptor 2 (Homo sapiens) (UniProt P29323).
T3 sequence (whole entry): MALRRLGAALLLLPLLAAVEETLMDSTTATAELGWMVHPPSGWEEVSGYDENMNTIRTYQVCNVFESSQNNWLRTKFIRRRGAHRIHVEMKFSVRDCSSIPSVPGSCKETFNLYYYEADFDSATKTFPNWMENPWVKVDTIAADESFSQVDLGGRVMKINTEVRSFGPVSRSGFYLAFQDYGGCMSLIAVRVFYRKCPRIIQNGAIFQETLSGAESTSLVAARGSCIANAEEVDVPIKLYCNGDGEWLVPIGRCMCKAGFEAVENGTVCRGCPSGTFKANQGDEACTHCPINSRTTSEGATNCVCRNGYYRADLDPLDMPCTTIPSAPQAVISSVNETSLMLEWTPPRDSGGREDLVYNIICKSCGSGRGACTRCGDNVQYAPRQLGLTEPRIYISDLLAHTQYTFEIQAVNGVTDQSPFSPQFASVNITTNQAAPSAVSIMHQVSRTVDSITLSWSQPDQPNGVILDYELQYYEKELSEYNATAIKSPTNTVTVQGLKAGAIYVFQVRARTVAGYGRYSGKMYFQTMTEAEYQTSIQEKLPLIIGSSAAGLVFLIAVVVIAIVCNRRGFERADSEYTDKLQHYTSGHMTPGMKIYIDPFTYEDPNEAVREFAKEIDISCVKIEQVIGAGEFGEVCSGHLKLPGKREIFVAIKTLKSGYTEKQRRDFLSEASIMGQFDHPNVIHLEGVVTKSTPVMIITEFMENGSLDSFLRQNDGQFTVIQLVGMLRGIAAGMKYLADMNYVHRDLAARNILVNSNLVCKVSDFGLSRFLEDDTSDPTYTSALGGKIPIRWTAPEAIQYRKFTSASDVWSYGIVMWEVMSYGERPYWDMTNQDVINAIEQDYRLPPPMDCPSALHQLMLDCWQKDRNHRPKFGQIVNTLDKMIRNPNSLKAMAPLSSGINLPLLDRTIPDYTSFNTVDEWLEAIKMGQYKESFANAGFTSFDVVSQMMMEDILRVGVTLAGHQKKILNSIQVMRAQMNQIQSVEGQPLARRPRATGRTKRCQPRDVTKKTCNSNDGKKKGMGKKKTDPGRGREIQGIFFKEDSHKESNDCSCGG
The settings on record: at 0.1 µM.

Epidermal growth factor receptor (Homo sapiens), P00533 [L861Q], sequence (P00533 whole entry L861Q): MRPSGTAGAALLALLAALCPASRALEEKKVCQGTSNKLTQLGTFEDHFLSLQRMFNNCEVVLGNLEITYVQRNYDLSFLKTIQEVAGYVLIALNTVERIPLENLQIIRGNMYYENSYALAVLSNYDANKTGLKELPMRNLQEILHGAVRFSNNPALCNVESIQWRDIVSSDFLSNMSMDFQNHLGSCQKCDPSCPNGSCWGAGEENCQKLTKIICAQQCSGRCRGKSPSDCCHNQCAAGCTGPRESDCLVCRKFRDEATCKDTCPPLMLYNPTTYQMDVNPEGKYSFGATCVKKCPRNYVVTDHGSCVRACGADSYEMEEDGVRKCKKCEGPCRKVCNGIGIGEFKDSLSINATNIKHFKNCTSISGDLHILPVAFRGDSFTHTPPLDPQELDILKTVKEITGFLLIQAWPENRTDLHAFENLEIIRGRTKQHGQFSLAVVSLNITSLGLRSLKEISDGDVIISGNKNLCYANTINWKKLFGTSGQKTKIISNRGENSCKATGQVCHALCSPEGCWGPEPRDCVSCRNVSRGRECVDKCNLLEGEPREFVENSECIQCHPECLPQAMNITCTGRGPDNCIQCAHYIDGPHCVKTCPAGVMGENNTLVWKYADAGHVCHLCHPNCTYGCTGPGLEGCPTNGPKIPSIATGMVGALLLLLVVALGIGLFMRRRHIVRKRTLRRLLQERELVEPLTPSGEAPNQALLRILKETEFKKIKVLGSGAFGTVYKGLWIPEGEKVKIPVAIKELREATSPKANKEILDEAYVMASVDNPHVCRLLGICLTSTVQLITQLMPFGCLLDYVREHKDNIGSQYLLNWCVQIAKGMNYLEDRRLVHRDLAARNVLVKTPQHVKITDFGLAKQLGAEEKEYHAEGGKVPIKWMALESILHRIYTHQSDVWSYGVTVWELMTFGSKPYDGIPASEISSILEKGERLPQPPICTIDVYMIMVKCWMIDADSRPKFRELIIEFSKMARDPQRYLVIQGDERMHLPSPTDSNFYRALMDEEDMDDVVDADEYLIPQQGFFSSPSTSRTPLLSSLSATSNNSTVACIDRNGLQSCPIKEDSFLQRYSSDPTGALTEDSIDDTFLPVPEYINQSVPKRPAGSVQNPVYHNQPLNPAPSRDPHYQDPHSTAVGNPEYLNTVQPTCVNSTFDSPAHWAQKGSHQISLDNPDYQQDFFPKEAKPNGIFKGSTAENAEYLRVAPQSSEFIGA

Consider `COc1cc2ncnc(Nc3ccc(C)c(O)c3)c2cc1OC`, for which the inhibition came out at 16.8% in assay [1]; 2.29% in assay [2]; 9.45% in assay [3]; 64.7% in assay [4]; 80.9% in [5]; 92.3% in assay [6]. Further, the inhibition worked out at 99.4% in assay [7]; 77.2% in assay [8]; 96.2% in [9]; 8.64% in assay [10]; 31.2% in assay [11]; 3.9% in assay [12]. Further, the inhibition amounted to 13.5% in assay [13]; 2.35% in assay [14]; 10.6% in assay [15]; 6.24% in assay [16]; 16.7% in [17]; 15.9% in assay [18]. The inhibition stood at 49.9% in [19] and 11.1% in [20].
In the case of `CN(C)c1cc2c(Nc3ccc4c(cnn4Cc4ccccc4)c3)ncnc2cn1`, the inhibition in assay [1] was determined as 27.6%; in assay [2] it was 1.06%; in assay [3], 3.09%; in [14] it was 0.12%; in [15] it was 0.17%; in assay [16], 3.01%. In addition, the inhibition came to 3.25% in assay [17], 6.93% in assay [18], 2.96% in assay [19] and 2.52% in assay [20].
For `COc1cc2ncnc(Nc3ccc4c(cnn4Cc4ccccc4)c3)c2cc1OC`, the inhibition in assay [1] was 58.2%; in assay [2], 1.74%; in assay [3], 1.78%; in assay [4], 87.2%; in [5] it was 84.7%; in assay [6], 72.5%. In addition, the inhibition turned out to be 94.4% in [7]; 55.8% in [8]; 84.8% in assay [9]; 8.65% in assay [10]; 36.2% in assay [11]; 1.03% in assay [12]. The inhibition in assay [13] is 3.09%; in assay [14], -2.8%; in assay [15], -2.26%; in assay [16], 1.64%; in [17], 2.12%; in assay [18], 4.83%. The results for the inhibition in assay [19] and in [20] were 6.82% and 4.85%, respectively.
Consider `[O-][S+]1CCN(Cc2ccc(-c3ccc4ncnc(Nc5ccc(OCc6ccccc6)c(Cl)c5)c4c3)o2)CC1`, for which the inhibition was 1.54% in assay [1]; 0.28% in [2]; 1.54% in assay [3]; -3.15% in [14]; -2.96% in [15]; -1.64% in [16]. Also, the inhibition was -1.69% in assay [17], 2.8% in [18], 3.82% in assay [19] and 6.04% in assay [20].
Consider `NC(=O)c1cccc(Nc2nccc(Nc3cccc(F)c3)n2)c1`, for which the inhibition in assay [1] is 9.32%; in assay [2] it was -1.54%; in assay [3] it was 6.93%; in [4] it was 1.6%; in assay [5], 10.6%; in [6], 0.01%. Besides, the inhibition was 31.4% in [7]; 0.09% in assay [8]; 10.1% in [9]; -0.56% in assay [10]; 1.97% in assay [11]; -1.09% in assay [12]. Further, the inhibition was 2.58% in assay [13]; -0.63% in [14]; 17.9% in assay [15]; 0.42% in [16]; 7.65% in [17]; 5.65% in assay [18]. For the same compound, the inhibition in [19] was determined as 29.1%; in [20], 3.44%.
Regarding `CC(C)c1ccc2c(c1)NC(=O)/C2=N/Nc1ccc(S(N)(=O)=O)cc1`, the inhibition is 0.99% in assay [1]; 0.55% in assay [2]; 0.19% in assay [3]; 1.14% in [4]; 2.18% in assay [5]; -0.18% in assay [6]. The inhibition was -0.39% in [7]; -0.48% in assay [8]; -2.09% in assay [9]; -1.03% in assay [10]; -1.35% in assay [11]; -0.97% in [12]. In addition, the inhibition in assay [13] was -2.16%; in [14], -2%; in assay [15], -1.68%; in assay [16], -0.36%; in assay [17], 1.64%; in assay [18], 3.01%. The inhibition amounted to 5.06% in assay [19] and 0.18% in [20].
Regarding `COc1ccc2ncnc(Nc3ccc(OCc4ccccc4)cc3)c2c1`, the inhibition in assay [1] is 8.35%; in assay [2], 1.31%; in assay [3], 2.34%; in [4], 62.7%; in assay [5], 76.2%; in assay [6], 12.1%. Besides, the inhibition is 46.3% in assay [7]; 23.9% in assay [8]; 39% in [9]; -0.31% in assay [10]; 5.68% in [11]; 2.24% in [12]. For the same compound, the inhibition in assay [13] is 4.15%; in assay [14] it was 1.06%; in assay [15], 0.85%; in [16] it was 2.45%; in assay [17], 3.28%; in assay [18], 5.9%. Also, the inhibition in [19] came to 5.92%; in assay [20] it was 3.16%.
As to `NS(=O)(=O)c1ccc(Nc2cc(-c3cccc(O)c3)n[nH]2)cc1`, the inhibition in assay [1] was 5.32%; in assay [2], 2.49%; in [3], 3.91%; in assay [4], 0.67%; in assay [5], 1.98%; in assay [6], 5.34%. In addition, the inhibition in assay [7] is 5.18%; in [8], 3.68%; in assay [9], 1.85%; in [10] it was 2.46%; in [11], 3.02%; in assay [12], 4.99%. In addition, the inhibition in assay [13] is 3.61%; in [14], 1.13%; in assay [15], 0.64%; in assay [16], 6.18%; in [17] it was 6.36%; in assay [18], 10.1%. In addition, the results for the inhibition in assay [19] and in assay [20] were 7.86% and 6.18%, respectively.
On to `Nc1nccc(C#Cc2cncnc2Nc2ccc(OCc3cccc(F)c3)c(Cl)c2)n1`, for which the inhibition in assay [1] is 3.09%; in [2], 1.14%; in assay [3], 4.7%; in assay [14], 0.65%; in assay [15] it was 1.27%; in assay [16] it was 1.8%. The inhibition in assay [17] was 3.27%; in assay [18] it was 6.14%; in assay [19] it was -0.84%; in assay [20], 9.67%.

Source of the values: ChEMBL document CHEMBL1961873, “Compounds: GSK PKIS; Assays: Nanosyn kinase panel” (2012).
